{
  "source": "PubChem BioAssay (EPA / NIEHS)",
  "note": "Several values for one entry are separate records, joined by “and”; a condition that tells them apart may be missing. Identical values can stand only once. Results filed as inconclusive are left out. Activity calls are given as the source filed them. How the source made its calls: active means hit-call score of the fitted dose curve at least 0.9, where 1 is the maximum; inconclusive means response in the unintended direction; inactive means score below 0.9.",
  "data": [
    {"system": "not listed separately", "assay": "CCTE_Mundy_HCI_iCellGluta_NOG_NeuriteCount: CCTE's Neurite Outgrowth Assay in iCellGluta cells for Neurite Count, Mundy Lab (AID 2284342);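 further: chemical exposure about 48 hours starting 2 hours after plating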", "values": [
      {"smiles": "COc1ccc(O)c(C(C)(C)C)c1", "outcome": "inactive"},
      {"smiles": "O=S(=O)(O)C(F)(F)C(F)(F)C(F)(F)C(F)(F)C(F)(F)C(F)(F)F", "outcome": "inactive"},
      {"smiles": "CCOP(=S)(OCC)SCSC(C)(C)C", "outcome": "inactive"},
      {"smiles": "CO/C=C(/C(=O)OC)c1ccccc1COc1cccc(C(F)(F)F)n1", "AC50": "20 µM (active)"},
      {"smiles": "NS(=O)(=O)C(F)(F)C(F)(F)C(F)(F)C(F)(F)C(F)(F)C(F)(F)C(F)(F)C(F)(F)F", "outcome": "inactive"},
      {"smiles": "O=C(O)C(F)(F)C(F)(F)C(F)(F)C(F)(F)C(F)(F)C(F)(F)C(F)(F)C(F)(F)C(F)(F)F", "outcome": "inactive"},
      {"smiles": "O=S(=O)(O)C(F)(F)C(F)(F)C(F)(F)C(F)(F)F", "outcome": "inactive"}
    ]},
    {"system": "SERPINA7 (gene 6906)", "assay": "CCTE_GLTED_hTBG: CCTE's human Thyroxine-binding Globulin (TBG) Inhibition Assay, Great Lakes Toxicology and Ecology Division (GLTED) Lab (AID 2284343);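 further: active chemicals lower fluorescence versus DMSO baseline by displacing probe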", "outline": "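Steps: combine TBG with chemical; incubate 2 hours so that disruptors release ANSA; record fluorescence (380 ex, 475 em). Loss of signal was fitted against DMSO controls.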", "values": [
      {"smiles": "O=NN(c1ccccc1)c1ccccc1", "AC50": "13.9 µM (active)"},
      {"smiles": "ClC1=C(Cl)[C@]2(Cl)[C@@H]3[C@@H]4C[C@@H]([C@H]5O[C@@H]45)[C@@H]3[C@@]1(Cl)C2(Cl)Cl", "AC50": "1.56 µM (active)"},
      {"smiles": "Cc1cc(-c2ccc(N)c(C)c2)ccc1N", "AC50": "26.5 µM (active) and 35.2 µM (active)"},
      {"smiles": "CCCCCCOC(=O)c1ccccc1C(=O)OCCCCCC", "AC50": "5.7 µM (active)"},
      {"smiles": "CCOC(=O)C(O)(c1ccc(Cl)cc1)c1ccc(Cl)cc1", "AC50": "7.32 µM (active)"},
      {"smiles": "Cc1ccccc1CO[C@@H]1C[C@@]2(C(C)C)CC[C@]1(C)O2", "AC50": "22.9 µM (active)"},
      {"smiles": "CC(C)(c1ccccc1)c1ccc(O)cc1", "AC50": "3.54 µM (active)"},
      {"smiles": "O=C(O)C(F)(F)C(F)(F)C(F)(F)C(F)(F)C(F)(F)C(F)(F)C(F)(F)C(F)(F)F", "AC50": "86.5 µM (active)"},
      {"smiles": "CC(c1ccc(O)cc1)(c1ccc(O)cc1)c1ccc(O)cc1", "AC50": "11.5 µM (active)"}
    ]}
  ]
}
